IMPase inh: qHTS Assay for Identifying the Cell-Membrane Permeable IMPase Inhibitors. CHO-M1 cells, IP1 accumulation, HTRF TR-FRET ratio. inhibition (IP1 accumulation), % at 46.1 µM. Inositol monophosphatase 1 (Rattus norvegicus), P97697. 120,000 tested, under 10 active; active means well fitted curve in the direction sought with a large enough effect in the signal ratio, not every such curve was filed as active; inconclusive means small, poorly fitted or top-dose-only effect, or a change in a side signal; inactive means no such curve, though single readings can be large or run the other way; the % refers to the signal ratio;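 further: cells stimulated with carbachol in lithium chloride buffer; plate controls were DMSO basal wells for no effect and reference inhibitor wells for full effect; higher means more IMPase inhibition seen as more IP1 and lower FRET ratio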
Target sequence (P97697 whole entry, looked up): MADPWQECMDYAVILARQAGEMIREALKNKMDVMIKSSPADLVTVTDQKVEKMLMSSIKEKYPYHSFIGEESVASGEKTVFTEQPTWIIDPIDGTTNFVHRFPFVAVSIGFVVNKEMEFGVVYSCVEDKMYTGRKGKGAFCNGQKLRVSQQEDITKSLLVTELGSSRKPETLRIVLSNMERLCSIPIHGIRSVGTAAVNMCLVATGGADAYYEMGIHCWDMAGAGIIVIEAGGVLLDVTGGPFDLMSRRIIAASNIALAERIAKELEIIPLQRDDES
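The IP-One HTRF competitive assay in carbachol-stimulated CHO-M1 cells quantifies cellular IP1. Compounds spanned up to 46 uM final, and activity is expressed as AC50 from concentration-response fits of the ratio and donor data.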
IMPase Li inh: qHTS Assay for Identifying the Cell-Membrane Permeable IMPase Inhibitors: Potentiation with Lithium; CHO-M1 cells, IP1 TR-FRET (IP-One), carbachol + lithium; Potency, µM (titrated, usually from 59.4 µM), for inactives: at the top dose activity, negative = IMPase inhibition, most hits filed as inhibitors; actives 0.35% (n = 210,000); AID 1457, 2008;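 further: IP1 builds up when IMPase is blocked and the TR-FRET signal falls; potency means the concentration at half of the fitted maximal effect; plate controls were basal vehicle for no effect and high inhibitor control for full effect; nearly all actives have a fitted effect of over 50% in size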
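CHO-M1, 2000 cells/well, 16–30 h culture; cpd + low Li+, 30 min 37C; lysis with d2-IP1/Eu-anti-IP1 Ab, 10 min RT; TR-FRET 665/620 ratio and 620 channel; AC50 via Hill.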
HPGD inh: qHTS Assay for Inhibitors of HPGD (15-Hydroxyprostaglandin Dehydrogenase); actives 4.3% (n = 150,000); purified HPGD, NADH fluorescence kinetic, PGE2 substrate; AID 894, 2007; Potency, µM, for inactives: at the top dose activity change, negative = inhibition, actives largely listed as inhibitors; active means well fitted inhibition curve with a large enough effect, not every such curve was filed as active; inconclusive means small, poorly fitted or top-dose-only effect, or another doubt; inactive means no such curve, though single readings can be large or run the other way; further: potency means the concentration at half of the fitted maximal effect; on the % scale 0 is the no-effect control and ±100 the full control effect
Target sequence (P15428 whole entry, looked up): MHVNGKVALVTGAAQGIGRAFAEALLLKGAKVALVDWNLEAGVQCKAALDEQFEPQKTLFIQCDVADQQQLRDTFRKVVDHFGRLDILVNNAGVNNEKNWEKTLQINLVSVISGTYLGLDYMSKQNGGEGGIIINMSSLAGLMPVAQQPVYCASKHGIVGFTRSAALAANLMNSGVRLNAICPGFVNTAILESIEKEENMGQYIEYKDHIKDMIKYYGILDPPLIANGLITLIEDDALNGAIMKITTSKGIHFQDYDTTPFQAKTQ
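NADH formation kinetics: reaction with 30 uM PGE2 and 1 mM NAD+ (final), 20 nM enzyme, Tris-HCl pH 8 with Tween 20, after 15 min compound preincubation at room temperature. Fluorescence change, last versus first of five reads.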
ALDH1A1 inh: qHTS Assay for Inhibitors of Aldehyde Dehydrogenase 1 (ALDH1A1). actives 7.3% (n = 220,000). AID 1030, 2008. Aldehyde dehydrogenase 1A1 (Homo sapiens), P00352. Potency, µM (highest dose often 75.3 µM), without a hit: at the highest dose activity, negative = inhibition, usual class: inhibitors. Purified ALDH1A1, NADH fluorescence, propionaldehyde substrate; active means well fitted inhibition curve with a large enough effect, not every such curve was filed as active; inconclusive means small, poorly fitted or top-dose-only effect, or another doubt; inactive means no such curve, though single readings can be large or run the other way;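 further: potency means the concentration at half of the fitted maximal effect; plate controls were no enzyme wells and a reference inhibitor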
HTT cytoprotect: qHTS Multiplex Assay to Identify Dual Action Probes in a Cell Model of Huntington: Cytoprotection (ATP); Potency, µM (highest dose often 56.4 µM), for the others: cytoprotection (ATP increase), hits mostly activators; PC12 HTT-Q103 induced, cytoprotection, ATP luminescence, 40 h; actives 0.14% (n = 230,000); further: potency means the concentration at half of the fitted maximal effect; % of control where 0% means no effect; nearly all actives have a fitted effect of over 45% in size
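Quantitative HTS on tebufenozide-induced (100 nM) PC12 cells expressing HTTQ103 exon 1–GFP; compounds tested as a concentration series; survival measured via cellular ATP.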
HTT aggregate: qHTS Multiplex Assay to Identify Dual Action Probes in a Cell Model of Huntington: Aggregate Formation (GFP). PC12 HttQ103-GFP aggregates, Acumen cytometry, 40 h. Potency, µM (top dose mostly 46.1 µM), for the others: at the highest dose activity change, negative = inhibition, actives largely listed as inhibitors. actives 1.1% (n = 220,000). AID 1688, 2009; further: potency means the concentration at half of the fitted maximal effect; on the % scale 0 is the no-effect control and ±100 the full control effect; nearly all actives have a fitted effect of over 60% in size
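Ecdysone-promoter PC12 model expressing HTT exon 1 Q103 fused to GFP, induced by tebufenozide at 100 nM final. Compounds titrated; aggregates sized 1–25 µm scored on a 488 nm laser cytometer.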
* marks the source's active call; other numbers are inactive results; ? = inconclusive; . = no result given; [ ] = another dose, or the depositor's remark. The list is not random: actives were taken first. Their share in the collection is about 9.4%. Unless noted, the call rests on the fitted dose curve; in most records, active means well fitted curve in the direction sought with a large enough effect; inconclusive means small, poorly fitted or top-dose-only effect, or another doubt; inactive means no such curve, though single readings can be large; an effect the other way counts as inactive or inconclusive.

SMILES	IMPase inh	IMPase Li inh	HPGD inh	ALDH1A1 inh	HTT cytoprotect	HTT aggregate
O=C(O)c1cccc(NC(=O)c2ccc3c(c2)C(=O)N(CC2CCCO2)C3=O)c1 (centres undefined)	-7	6%[38.3 µM]	-6%	?	7%[10 µM]	-8%
c1ccc2c(c1)SCc1nnc(-c3ccncc3)n1-2	.	.	.	.	-2%[10 µM]	-5%[9.22 µM]
CCOC(=O)CNC(=O)O[C@H]1C(=O)c2ccc(OC)cc2O[C@@H]1c1ccc2c(c1)OCO2	.	10%	-4%	4%	.	.
CN1/C(=C/C(=O)C2CCC2)Sc2ccccc21	2	-9%[38.3 µM]	-29%	3.5µM*	-28%	-4%
C=CCOc1cccc(C2C(C(=O)c3ccco3)=C(O)C(=O)N2CCN2CCOCC2)c1 (centres undefined)	-4	-10%[38.3 µM]	-16%	25µM*	8%	19%
COc1ccc2c(c1)CCN1C2CCN2C(=O)CCC21 (centres undefined)	.	.	.	.	1%[10 µM]	-14%[9.22 µM]
CCC1=C(OC(=O)N(CC)CC)N2C(=O)OC(=NCCOC)[C@]2(C)[C@H]2C1=CC[C@H]1C(=O)N(C)C(=O)[C@H]12	.	2%	-9%	-10%	-15%	.
Cc1ccc(CNC(=O)[C@@H]2C[C@H]2[C@@H](NP(=O)(c2ccccc2)c2ccccc2)c2ccccc2)o1	.	-1%	-14%	4%	-37%	.
COc1ccc(N(C(=O)c2cccc([N+](=O)[O-])c2)S(=O)(=O)c2cccs2)cc1	.	19%	.	25µM*	15%[10 µM]	5%
O=C(O)CC[C@]1(C(=O)O)CCC(=O)c2ccccc21	.	-6%	1%	0%[13.5 µM]	6%[10 µM]	.
Clc1ccc(CSCc2ccc(Cl)cc2Cl)c(Cl)c1	.	14%	-10%	-9%[13.5 µM]	2%[10 µM]	.
CCOC(=O)c1ccc(NC2=CC(=O)C(=O)c3ccccc32)cc1	7	1%[38.3 µM]	4.5µM*	6%	-82%	?
C=CCn1c(CC#N)nnc1N1CCOCC1	3	22%[38.3 µM]	-4%	8.9µM*	-1%	-10%
Cc1ccc(-n2cccc2/C=C2\C(=N)N3N=C(C(C)C)SC3=NC2=O)cc1	.	4%	.	16µM*	-14%	4%
CCCCn1c(-c2cc(Cl)ccc2OC)n[nH]c1=S	-11	-9%[38.3 µM]	28µM*	?	-24%	-15%
O=C(c1cccs1)N1CCN(c2ncccn2)CC1	5	31%[38.3 µM]	-16%	?	5%	-4%
Cc1cc(NC(=O)CSc2nnnn2Cc2ccccc2)no1	?	-5%	2%	32µM*	6%[10 µM]	3%
Cc1ccc(NC(=S)NCCSc2ccc(Cl)cc2)cc1	.	22%	.	?	-181%	?
Cc1ccc(SCCNC(=O)/C=C/c2ccccc2Cl)cc1	5	43%[38.3 µM]	?	13µM*	-3%	14%
CC1=NCCN1S(=O)(=O)c1cc([N+](=O)[O-])ccc1Cl	.	2%	.	7.9µM*	-26%	6%
O=C(CNC(=O)c1ccc(Oc2ccccc2)cc1)OC1CCCCC1=O (centres undefined)	-2	33%[38.3 µM]	-16%	22µM*	-7%	26%[9.22 µM]
COC(=O)Cn1c(C(=O)N(C)C)cc2c1C[C@H]1CN(C(=O)c3ccccc3)[C@@](Cc3ccc(OC)cc3)(C(=O)OC)[C@@H]21	.	-13%	-10%	3%	-5%	.
Cc1cc(C)cc(NC(=O)c2ccc([N+](=O)[O-])o2)c1	.	-7%	.	-3%	-5%[10 µM]	14%[9.22 µM]
CCC(NC(=O)CCl)c1ccc(C)cc1 (centres undefined)	.	10%	.	8.9µM*	54%	-8%[9.22 µM]
Cc1nc2ccccc2nc(C)c1=NO	8	8%[38.3 µM]	-24%	22µM*	-35%	-4%
SMILES	IMPase inh	IMPase Li inh	HPGD inh	ALDH1A1 inh	HTT cytoprotect	HTT aggregate
O=C(CCC(=O)Nc1ccccc1)NNC(=O)c1ccco1	-14	-1%	-3%	12%	7%[10 µM]	-8%
CCOc1cc(C(=O)N/N=C(\C)Cc2ccc(OC)cc2)cc(OCC)c1OCC	.	-2%	-10%	2%	-6%[10 µM]	-16%
CCN(CC)C(=O)Nc1ccc(OC[C@H](O)CNC(C)(C)C)c(C(C)=O)c1	.	.	.	.	-5%	-14%
COc1cc(/C=C2/C(=O)N=C(N)N2C)cc(OC)c1OC	12	51%[38.3 µM]	16µM*	?	-5%	6%
Nc1nc(SCC(=O)O)[nH]c(=O)c1N	.	3%	-10%	-12%[13.5 µM]	-5%[10 µM]	.
Cc1nc2ccccc2n1CC(O)COC1CCCCC1 (centres undefined)	15	3%	-1%	?	2%[10 µM]	?
Cc1ccc(CSc2ncnc3c2cnn3Cc2ccccc2)cc1	3	19%[38.3 µM]	-11%	-8%	-6%	20%
CCOc1cc(C2Nc3cccc4cccc(c34)N2)ccc1O	1	21%[38.3 µM]	-26%	20µM*	6%	16%[9.22 µM]
OC(COCc1ccc(Cl)cc1)CN1CCN(CC(O)COCc2ccc(Cl)cc2)CC1 (centres undefined)	10	38%[38.3 µM]	-10%	0%	-20%[10 µM]	4µM*
Cc1cccc(OCC(=O)Nc2ccccc2C(F)(F)F)c1	.	-1%	18µM*	-4%	1%[10 µM]	-16%
Cn1c(=O)cc(SCC(=O)N2CCOCC2)c2ccc(Cl)cc21	?	-14%	-26%	-7%	-1%[10 µM]	-8%
COC(=O)CN1C(=O)C(O)(CC(=O)c2ccccc2)c2ccccc21 (centres undefined)	0	19%[38.3 µM]	-5%	4.5µM*	-7%	-15%
O=C(O)CCCSc1ccccc1	.	-3%	-11%	22%[13.5 µM]	-6%[10 µM]	.
Cc1onc(C(=O)Nc2sc3c(c2C#N)CCCC3)c1[N+](=O)[O-]	.	1%	.	7.1µM*	-16%	13%
COc1ccc2c(c1)C(=O)[C@H](OC(=O)NCCc1ccc(OC)c(OC)c1)[C@@H](c1ccc(OC)c(Br)c1)O2	.	24%	-6%	-7%	?	.
O=C1c2oc3ccccc3c(=O)c2C(c2ccccc2F)N1Cc1ccc2c(c1)OCO2 (centres undefined)	-5	.	.	.	.	.
COc1ccc(/C=N\NC(=O)c2cc(O)c(O)c(O)c2)cc1CN1CCN(c2ccc(F)cc2)CC1	6	30%	-23%	13µM*	4%[10 µM]	19%
COC(=O)c1cc(C(=O)c2ccccc2)n2c(=O)/c(=C\N(C)C)sc12	.	.	.	3.2µM*	10%[10 µM]	13%[9.22 µM]
CN(C)S(=O)(=O)c1ccc(NC(=O)COC(=O)C2CC3CCCC(C2)C3=O)cc1 (centres undefined)	.	-1%	.	-4%	-1%[10 µM]	-7%
